Reference: PubChem BioAssay AID504332 (National Center for Advancing Translational Sciences (NCATS), 2011)
Screen size: about 350,000 compounds; about 31,000 (8.9%) were called active. About 15% were inconclusive and are not listed. What follows is part of a selection rich in actives, with near analogues and random picks from the rest. A call without a number means that no potency is given here. Unmarked numbers belong to inactive results. The call rests on the fitted dose curve; in most records, active means well fitted inhibition curve with a large enough effect; inconclusive means small, poorly fitted or top-dose-only effect; inactive means no such curve, though single readings can be large or run the other way.

Each compound was assayed against Histone-lysine N-methyltransferase EHMT2 (Homo sapiens) (UniProt Q96KQ7) (assay: qHTS Assay for Inhibitors of Histone Lysine Methyltransferase G9a). Conditions: G9a H3K9 monomethylation, AlphaScreen, 2 h; series mostly up to 59 µM.
Sequence of Histone-lysine N-methyltransferase EHMT2 (Homo sapiens) (Q96KQ7 913-1193 limits assumed): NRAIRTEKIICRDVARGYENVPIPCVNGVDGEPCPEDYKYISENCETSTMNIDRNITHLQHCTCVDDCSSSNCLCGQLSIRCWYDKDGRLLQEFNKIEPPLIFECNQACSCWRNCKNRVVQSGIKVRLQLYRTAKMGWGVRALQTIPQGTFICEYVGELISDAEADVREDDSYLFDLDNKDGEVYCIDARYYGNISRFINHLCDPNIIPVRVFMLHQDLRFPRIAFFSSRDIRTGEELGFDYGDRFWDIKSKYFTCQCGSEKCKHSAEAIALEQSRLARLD
How it was run: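 G9a (20 nM) preincubated 15 min RT with compounds, then 500 nM biotinylated H3K9 peptide and 20 uM SAM added; 2 h RT reaction. Monomethyl-H3K9 product detected by AlphaScreen with anti-H3K9me1 antibody, streptavidin donor and anti-rabbit IgG acceptor beads.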
Further: nearly all actives have a fitted effect of over 75% in size.
Potency means the concentration at half of the fitted maximal effect.

SMILES | Potency | activity, negative = inhibition
O=C(CC1(O)C(=O)N(CN2CCOCC2)c2ccccc21)c1ccccc1 (configuration not stated) | inactive | –
Cc1ccc(-n2ncc3c2CC(C)(C)CC3NC(=O)CCc2cnn(C)c2)cc1 (configuration not stated) | – | 12.4% [at 102 µM]
CC(=O)NN1C(=O)c2ccccc2NC1c1ccccc1 (configuration not stated) | inactive | –
CCOc1ccccc1C(=O)NCc1ccc2c(c1)CCN2C(=O)c1ccc(F)cc1 | inactive | –
N#Cc1c(N)n(CCOC(=O)c2ccc(Cl)cc2)c2nc3ccccc3nc12 | inactive | –
COc1cccc(-c2nc(S(=O)(=O)c3ccccc3)c(N3CCOCC3)o2)c1 | – | -43% [at 12.7 µM]
Cc1ccc(C)c(NC(=O)CN(C)C(=O)c2ccc3ncsc3c2)c1 | inactive | –
CCOC(=O)Cc1csc(NC(=O)Nc2ccccc2)n1 | inactive | –
Cc1n[nH]c(=S)n1/N=C/c1ccc(Br)o1 | 3.16 µM (active) | –
CCOc1cc(-c2cc(-c3ccc(NC(C)=O)cc3)nc(N)c2C#N)ccc1O | inactive | –
N#C/C(=C\c1ccccc1F)c1nc2ccccc2c(=O)[nH]1 | inactive | –
CCN(CC(=O)Nc1ccccc1C(=O)NC1CC1)Cc1cccs1 | inactive | –
CCc1ccc(NS(=O)(=O)c2ccc3[nH]cc(C(=O)NCCc4cccc(C)c4)c(=O)c3c2)cc1 | inactive | –
COc1cc(/C=N/NC(=O)c2cccnc2)ccc1OC(=O)c1cccc(Br)c1 | inactive | –
Cn1c(SCC(=O)N/N=C/c2ccc(O)c(O)c2)nc2ccccc21 | 17.8 µM (active) | –
CN(C)S(=O)(=O)c1cccc(NC(=O)Cc2ccsc2)c1 | inactive | –
Nc1ccc(OCC(O)C[n+]2ccc(CCS(=O)(=O)[O-])cc2)cc1 (configuration not stated) | 39.8 µM (active) | –
S=C(c1ccc(-c2ccccc2)o1)N1CCCCC1 | inactive | –
O=c1oc2ccccc2cc1-c1cn(-c2ccccc2)c(=S)[nH]1 | 1.41 µM (active) | –
CCC(C(=O)OC)n1cnc2scc(-c3ccc(C)cc3)c2c1=O (configuration not stated) | inactive | –
CN(CCO)c1ccc(/C=N/Nc2nncc3ccccc23)cc1 | 31.6 µM (active) | –

SMILES | Potency | activity, negative = inhibition
CCOC(=O)C1(Cc2ccccc2C)CCCN(C(=O)CN2C(=O)CSC2=O)C1 (configuration not stated) | inactive | –
COc1ccc(N2CCN(S(=O)(=O)c3ccc4c(c3)NC(=O)C(C)C(=O)N4)CC2)cc1 (configuration not stated) | inactive | –
CSCCC(NC(=O)COc1ccccc1)C(=O)OCCOc1ccc(F)cc1 (configuration not stated) | inactive | –
CC(NCC(=O)Nc1cc(Cl)cc(Cl)c1)c1ccccc1 (configuration not stated) | inactive | –
CC(=O)c1c(N)n(C)c(=O)n(C)c1=O | inactive | –
Cc1cc(Cl)c2oc(C(=O)N(C)C(C)c3ccccn3)c(C)c2c1 (configuration not stated) | inactive | –
CCCNC(=O)CCc1c(C)nc2c(c(C)nn2-c2ccccc2)c1C | inactive | –
C=CCn1c(SCC(=O)Nc2ccc(NC(C)=O)cc2)nc2sc(C)c(C)c2c1=O | – | 8.2% [at 12.7 µM]
CC(C)(Oc1ccc(Cl)cc1)C(=O)OCC(=O)NCCc1ccc(S(N)(=O)=O)cc1 | inactive | –
COc1ccc(NC(=O)c2c(C)oc3c2CCCC3)cc1 | inactive | –
CCOC(=O)c1nnn(CC(=O)NC(=O)Nc2ccccc2F)c1C(=O)OCC | inactive | –
COc1ccccc1CNC(=O)CCn1c(=O)c2ccccc2n(CC(=O)Nc2cccc(Cl)c2)c1=O | inactive | –
O=C(NCC(c1ccco1)N1CCc2ccccc21)c1cccc(F)c1 (configuration not stated) | 50.1 µM (active) | –
CCN(CC)CCNC(=O)CN1N=C(c2ccc(OC)cc2)CCC1=O | inactive | –
CCNS(=O)(=O)c1ccc(NC(=O)CSc2nc(-c3ccco3)cc(C(F)(F)F)n2)cc1 | inactive | –
O=C1c2cccc3cc(Br)cc(c23)C(=O)N1Nc1ccccc1 | inactive | –
COc1ccc(C2=NC3(CCCCC3)N(CC(=O)Nc3ccc(C(C)C)cc3)C2=O)cc1 | inactive | –
Cc1cccc(NC(=O)C2CCN(S(=O)(=O)c3c(C)noc3/C=C/c3ccco3)CC2)c1 | inactive | –
O=C(CNS(=O)(=O)c1ccc2ccccc2c1)Nc1ccc(F)c(F)c1F | – | 2.41% [at 12.7 µM]
CN(Cc1ccccc1)C(=O)CSc1nc2ccccc2[nH]1 | inactive | –
Cc1sc(NC(=O)c2ccc3ncsc3c2)c(C(N)=O)c1C | inactive | –

SMILES | Potency | activity, negative = inhibition
Cc1nc(C)c(C(=O)Nc2cccc(C)c2C)o1 | 44.7 µM (active) | –
CCOc1cc(/C=C2\C(=N)N3N=C(C)SC3=NC2=O)ccc1OCCOc1ccccc1 | inactive | –
Cc1oc(-c2ccccc2)nc1Cn1c(SCc2cccc(C(F)(F)F)c2)nc2cccnc21 | inactive | –
O=C(CCN1C(=O)C2C3CCC(C3)C2C1=O)Nc1ccc(Cl)cc1Cl (configuration not stated) | inactive | –
CCOc1ccc(CCNC(=O)c2csc3c2CCCCC3)cc1 | inactive | –
COc1cc2ccccc2cc1C(=O)Nc1ccncc1 | – | 1.4% [at 102 µM]
CC1CCCN(CCOCCOc2ccccc2-c2ccccc2)C1 (configuration not stated) | 10 µM (active) | –
N#Cc1ccc(-c2cccs2)nc1SCc1ccc(Br)cc1 | inactive | –
CCCCOC(=O)Cn1c(=O)n(CC(=O)OCCCC)c2cc(C)ccc21 | inactive | –
CCOC(=O)c1ccc(NC(=O)c2ccc(NC(=O)C3CCCO3)cc2)cc1 (configuration not stated) | – | 10.1% [at 102 µM]
C=CCn1c(SCc2cccc(F)c2)nc2cc(C(=O)N3CCC(C(N)=O)CC3)ccc2c1=O | inactive | –
CCOc1ccc2nc(N3CCCC(C(=O)Nc4cc(C)ccc4C)C3)sc2c1 (configuration not stated) | inactive | –
O=C(CSc1ncc(CO)n1Cc1ccc(Cl)cc1)NCc1ccc(F)cc1 | inactive | –
O=C(CCSCc1cccc(F)c1)NCc1ccccc1 | inactive | –
CCN(CC)S(=O)(=O)c1ccc(CNC(=O)CN2C(=O)NC3(CCc4ccccc43)C2=O)cc1 (configuration not stated) | 28.2 µM (active) | –
Cc1ccnc(NC(=O)CCC(=O)N(CC(=O)NCCc2ccccc2)Cc2cccs2)c1 | inactive | –
COc1ccccc1C(=O)NCCC(=O)N(C)Cc1cccnc1 | inactive | –
CC(=O)N1CCN(C(=O)c2cc(-c3ccc(Cl)s3)nc3ccccc23)CC1 | inactive | –
O=C(NC(=S)Nc1ccc(S(=O)(=O)N2CCOCC2)cc1)c1ccccc1[N+](=O)[O-] | 39.8 µM (active) | –
Cc1cc(C)c2nc(-c3cccnc3)cc(C(=O)Nc3ccc(S(=O)(=O)Nc4onc(C)c4C)cc3)c2c1 | 50.1 µM (active) | –
